Results reported in paper PMC7862700, “An all-to-all approach to the identification of sequence-specific readers for epigenetic DNA modifications on cytosine”.

Tests used:
Assay in all cases: DAPPL (digital affinity profiling via proximity ligation, sequencing); 10 mM Tris-HCl pH 7.5, 50 mM NaCl, 1 mM DTT, 4% glycerol, room temperature, 30 min; GST-TFs on glutathione beads, 16-mer random dsDNA library, 0.1% formaldehyde crosslink after washing; high values mean tight binding
Settings in all cases: protein: recombinant; tags: N-terminal GST; dsDNA, one strand shown
ERF = target: T1, ERF (Homo sapiens, UniProt P50548 1-548)
T1 sequence: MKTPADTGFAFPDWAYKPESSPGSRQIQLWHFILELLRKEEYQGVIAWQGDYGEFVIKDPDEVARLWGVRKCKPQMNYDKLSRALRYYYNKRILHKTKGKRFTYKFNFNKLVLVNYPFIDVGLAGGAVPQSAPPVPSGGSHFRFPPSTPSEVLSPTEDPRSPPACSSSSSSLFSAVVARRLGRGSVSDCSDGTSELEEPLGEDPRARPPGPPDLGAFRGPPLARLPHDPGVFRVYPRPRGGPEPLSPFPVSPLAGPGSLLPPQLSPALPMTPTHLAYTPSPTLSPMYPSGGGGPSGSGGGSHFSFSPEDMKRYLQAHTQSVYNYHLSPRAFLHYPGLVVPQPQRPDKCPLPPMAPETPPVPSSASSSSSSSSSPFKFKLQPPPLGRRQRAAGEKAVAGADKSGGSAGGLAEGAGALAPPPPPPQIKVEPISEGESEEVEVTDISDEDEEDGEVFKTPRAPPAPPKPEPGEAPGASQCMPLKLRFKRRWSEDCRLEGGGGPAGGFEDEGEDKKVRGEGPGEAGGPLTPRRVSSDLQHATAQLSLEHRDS
Procedure, shortened: (§1)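 GST fusions of human transcription factors were expressed in yeast and captured with glutathione beads. Once given DNA barcodes and pooled alongside a tag-only sample, they were incubated for 30 min at room temperature with 200 nmole of a random double-stranded 16-mer DNA library in Tris/NaCl/DTT/glycerol buffer, then washed, crosslinked (0.1% formaldehyde), proximity-ligated, PCR-amplified and sequenced on an Illumina NextSeq500. The binding signal of each hexamer is its read frequency for a factor divided by its frequency for the tag-only sample.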

ETV3L = target: T2, ETV3L (Homo sapiens, UniProt Q6ZN32 1-361)
T2 sequence: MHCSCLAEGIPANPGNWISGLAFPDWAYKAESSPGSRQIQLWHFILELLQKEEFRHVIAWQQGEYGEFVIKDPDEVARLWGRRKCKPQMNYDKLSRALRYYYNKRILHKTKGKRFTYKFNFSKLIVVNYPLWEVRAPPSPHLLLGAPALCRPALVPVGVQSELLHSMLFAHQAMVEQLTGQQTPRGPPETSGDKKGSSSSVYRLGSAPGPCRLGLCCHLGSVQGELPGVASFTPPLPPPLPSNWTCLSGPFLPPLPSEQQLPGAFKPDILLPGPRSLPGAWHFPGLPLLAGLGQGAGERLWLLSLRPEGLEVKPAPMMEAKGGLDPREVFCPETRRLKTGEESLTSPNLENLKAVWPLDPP
Procedure, shortened: as §1

ETS2 = target: T3, ETS2 (Homo sapiens, UniProt P15036 1-469)
T3 sequence: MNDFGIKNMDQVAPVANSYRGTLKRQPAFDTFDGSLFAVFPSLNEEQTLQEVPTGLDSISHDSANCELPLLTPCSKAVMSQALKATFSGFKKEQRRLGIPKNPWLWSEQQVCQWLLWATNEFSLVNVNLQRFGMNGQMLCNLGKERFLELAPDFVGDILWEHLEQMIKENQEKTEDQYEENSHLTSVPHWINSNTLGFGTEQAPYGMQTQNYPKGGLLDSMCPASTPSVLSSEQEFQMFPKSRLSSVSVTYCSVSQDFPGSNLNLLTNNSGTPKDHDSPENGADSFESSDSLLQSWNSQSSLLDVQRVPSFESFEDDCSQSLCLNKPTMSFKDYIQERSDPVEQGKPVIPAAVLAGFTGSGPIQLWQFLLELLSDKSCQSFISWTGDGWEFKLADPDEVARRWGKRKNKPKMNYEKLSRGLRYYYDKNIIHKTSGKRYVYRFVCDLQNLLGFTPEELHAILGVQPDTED
Procedure, shortened: as §1

SPDEF = target: T4, SPDEF (Homo sapiens, UniProt O95238 1-335)
T4 sequence: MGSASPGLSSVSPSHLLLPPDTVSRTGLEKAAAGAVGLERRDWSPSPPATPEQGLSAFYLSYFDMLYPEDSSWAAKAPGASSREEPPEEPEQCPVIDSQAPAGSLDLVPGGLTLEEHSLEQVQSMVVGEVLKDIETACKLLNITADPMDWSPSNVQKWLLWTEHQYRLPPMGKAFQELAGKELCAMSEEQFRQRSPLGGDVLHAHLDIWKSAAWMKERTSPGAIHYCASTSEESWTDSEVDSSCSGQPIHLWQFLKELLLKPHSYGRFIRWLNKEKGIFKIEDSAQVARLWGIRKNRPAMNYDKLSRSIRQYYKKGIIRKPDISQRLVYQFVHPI
Procedure, shortened: as §1

ETV7 = target: T5, ETV7 (Homo sapiens, UniProt Q9Y603 1-341)
T5 sequence: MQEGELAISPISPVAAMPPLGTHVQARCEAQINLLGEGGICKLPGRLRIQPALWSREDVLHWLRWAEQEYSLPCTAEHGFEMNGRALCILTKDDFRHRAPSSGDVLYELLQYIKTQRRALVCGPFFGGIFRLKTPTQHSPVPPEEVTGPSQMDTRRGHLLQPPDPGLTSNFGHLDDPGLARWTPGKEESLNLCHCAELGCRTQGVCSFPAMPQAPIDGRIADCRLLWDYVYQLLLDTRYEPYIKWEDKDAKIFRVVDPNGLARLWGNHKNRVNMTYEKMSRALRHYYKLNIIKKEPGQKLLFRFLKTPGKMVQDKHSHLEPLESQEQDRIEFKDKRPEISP
Procedure, shortened: as §1

ELF5 = target: T6, ELF5 (Homo sapiens, UniProt Q9UKW6-2 1-255)
T6 sequence: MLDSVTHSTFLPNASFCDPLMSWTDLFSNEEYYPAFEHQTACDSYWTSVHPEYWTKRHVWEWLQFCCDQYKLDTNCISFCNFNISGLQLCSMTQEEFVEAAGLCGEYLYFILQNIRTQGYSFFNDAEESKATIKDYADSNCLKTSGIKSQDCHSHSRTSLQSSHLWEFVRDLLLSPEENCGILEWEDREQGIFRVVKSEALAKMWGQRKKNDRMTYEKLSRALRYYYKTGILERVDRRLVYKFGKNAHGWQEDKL
Procedure, shortened: as §1

ETV3 = target: T7, ETV3 (Homo sapiens, UniProt P41162-2 1-143)
T7 sequence: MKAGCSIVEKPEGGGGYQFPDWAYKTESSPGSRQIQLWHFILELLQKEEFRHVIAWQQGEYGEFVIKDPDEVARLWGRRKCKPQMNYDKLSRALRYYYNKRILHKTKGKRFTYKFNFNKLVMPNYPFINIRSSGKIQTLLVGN
Procedure, shortened: as §1

ETV6 = ETV6 (Homo sapiens, UniProt P41212 1-452)
ETV6, sequence (P41212 whole entry): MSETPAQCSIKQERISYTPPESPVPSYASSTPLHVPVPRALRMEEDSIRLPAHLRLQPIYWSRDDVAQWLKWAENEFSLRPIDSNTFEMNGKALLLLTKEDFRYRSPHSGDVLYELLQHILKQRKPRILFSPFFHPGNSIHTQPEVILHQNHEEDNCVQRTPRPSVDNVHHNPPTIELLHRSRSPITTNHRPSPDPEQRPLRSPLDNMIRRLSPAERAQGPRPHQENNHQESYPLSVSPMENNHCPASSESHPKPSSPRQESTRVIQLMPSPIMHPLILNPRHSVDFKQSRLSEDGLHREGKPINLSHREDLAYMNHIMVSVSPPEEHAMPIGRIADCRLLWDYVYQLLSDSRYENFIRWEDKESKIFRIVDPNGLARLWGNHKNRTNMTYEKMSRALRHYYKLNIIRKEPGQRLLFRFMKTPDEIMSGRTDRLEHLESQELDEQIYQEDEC
Procedure, shortened: as §1

Sequence | binding signal (ERF) | binding signal (ETV3L) | binding signal (ETS2) | binding signal (SPDEF) | binding signal (ETV7) | binding signal (ELF5) | binding signal (ETV3) | binding signal (ETV6)
GTTAAC | 1.12 fold enrichment (6-mer frequency, TF over GST control) | 1.14 fold enrichment (6-mer frequency, TF over GST control) | 1.22 fold enrichment (6-mer frequency, TF over GST control) | 1.23 fold enrichment (6-mer frequency, TF over GST control) | 1.24 fold enrichment (6-mer frequency, TF over GST control) | 1.22 fold enrichment (6-mer frequency, TF over GST control) | 1.27 fold enrichment (6-mer frequency, TF over GST control) | 1.18 fold enrichment (6-mer frequency, TF over GST control)
AGCTCC | 1.24 fold enrichment (6-mer frequency, TF over GST control) | 1.25 fold enrichment (6-mer frequency, TF over GST control) | 1.33 fold enrichment (6-mer frequency, TF over GST control) | 1.4 fold enrichment (6-mer frequency, TF over GST control) | 1.17 fold enrichment (6-mer frequency, TF over GST control) | 1.2 fold enrichment (6-mer frequency, TF over GST control) | 1.22 fold enrichment (6-mer frequency, TF over GST control) | 1.32 fold enrichment (6-mer frequency, TF over GST control)
ACTTTT | 1.26 fold enrichment (6-mer frequency, TF over GST control) | 1.25 fold enrichment (6-mer frequency, TF over GST control) | 1.25 fold enrichment (6-mer frequency, TF over GST control) | 1.25 fold enrichment (6-mer frequency, TF over GST control) | 1.36 fold enrichment (6-mer frequency, TF over GST control) | 1.26 fold enrichment (6-mer frequency, TF over GST control) | 1.31 fold enrichment (6-mer frequency, TF over GST control) | 1.34 fold enrichment (6-mer frequency, TF over GST control)
TTTCGG | 1.17 fold enrichment (6-mer frequency, TF over GST control) | 1.22 fold enrichment (6-mer frequency, TF over GST control) | 1.24 fold enrichment (6-mer frequency, TF over GST control) | 1.21 fold enrichment (6-mer frequency, TF over GST control) | 1.28 fold enrichment (6-mer frequency, TF over GST control) | 1.21 fold enrichment (6-mer frequency, TF over GST control) | 1.16 fold enrichment (6-mer frequency, TF over GST control) | 1.19 fold enrichment (6-mer frequency, TF over GST control)
AGCTTT | 1.15 fold enrichment (6-mer frequency, TF over GST control) | 1.2 fold enrichment (6-mer frequency, TF over GST control) | 1.19 fold enrichment (6-mer frequency, TF over GST control) | 1.12 fold enrichment (6-mer frequency, TF over GST control) | 1.25 fold enrichment (6-mer frequency, TF over GST control) | 1.04 fold enrichment (6-mer frequency, TF over GST control) | 1.07 fold enrichment (6-mer frequency, TF over GST control) | 1.19 fold enrichment (6-mer frequency, TF over GST control)
TCACTG | 1.17 fold enrichment (6-mer frequency, TF over GST control) | 1.4 fold enrichment (6-mer frequency, TF over GST control) | 1.28 fold enrichment (6-mer frequency, TF over GST control) | 1.16 fold enrichment (6-mer frequency, TF over GST control) | 1.3 fold enrichment (6-mer frequency, TF over GST control) | 1.17 fold enrichment (6-mer frequency, TF over GST control) | 1.16 fold enrichment (6-mer frequency, TF over GST control) | 1.2 fold enrichment (6-mer frequency, TF over GST control)
TTGAAT | 1.05 fold enrichment (6-mer frequency, TF over GST control) | 1.01 fold enrichment (6-mer frequency, TF over GST control) | 1.06 fold enrichment (6-mer frequency, TF over GST control) | 1.17 fold enrichment (6-mer frequency, TF over GST control) | 1.09 fold enrichment (6-mer frequency, TF over GST control) | 1.09 fold enrichment (6-mer frequency, TF over GST control) | 1.02 fold enrichment (6-mer frequency, TF over GST control) | 1.03 fold enrichment (6-mer frequency, TF over GST control)
ACCTGC | 1.35 fold enrichment (6-mer frequency, TF over GST control) | 1.42 fold enrichment (6-mer frequency, TF over GST control) | 1.5 fold enrichment (6-mer frequency, TF over GST control) | 1.4 fold enrichment (6-mer frequency, TF over GST control) | 1.48 fold enrichment (6-mer frequency, TF over GST control) | 1.39 fold enrichment (6-mer frequency, TF over GST control) | 1.44 fold enrichment (6-mer frequency, TF over GST control) | 1.66 fold enrichment (6-mer frequency, TF over GST control)
GAATTT | 1.27 fold enrichment (6-mer frequency, TF over GST control) | 1.21 fold enrichment (6-mer frequency, TF over GST control) | 1.28 fold enrichment (6-mer frequency, TF over GST control) | 1.23 fold enrichment (6-mer frequency, TF over GST control) | 1.29 fold enrichment (6-mer frequency, TF over GST control) | 1.3 fold enrichment (6-mer frequency, TF over GST control) | 1.29 fold enrichment (6-mer frequency, TF over GST control) | 1.2 fold enrichment (6-mer frequency, TF over GST control)
TTTATA | 1.4 fold enrichment (6-mer frequency, TF over GST control) | 1.42 fold enrichment (6-mer frequency, TF over GST control) | 1.4 fold enrichment (6-mer frequency, TF over GST control) | 1.3 fold enrichment (6-mer frequency, TF over GST control) | 1.43 fold enrichment (6-mer frequency, TF over GST control) | 1.27 fold enrichment (6-mer frequency, TF over GST control) | 1.32 fold enrichment (6-mer frequency, TF over GST control) | 1.38 fold enrichment (6-mer frequency, TF over GST control)
CCGATT | 1.28 fold enrichment (6-mer frequency, TF over GST control) | 1.43 fold enrichment (6-mer frequency, TF over GST control) | 1.39 fold enrichment (6-mer frequency, TF over GST control) | 1.32 fold enrichment (6-mer frequency, TF over GST control) | 1.31 fold enrichment (6-mer frequency, TF over GST control) | 1.39 fold enrichment (6-mer frequency, TF over GST control) | 1.38 fold enrichment (6-mer frequency, TF over GST control) | 1.52 fold enrichment (6-mer frequency, TF over GST control)
CTTGGA | 1.12 fold enrichment (6-mer frequency, TF over GST control) | 1.11 fold enrichment (6-mer frequency, TF over GST control) | 1.14 fold enrichment (6-mer frequency, TF over GST control) | 1.22 fold enrichment (6-mer frequency, TF over GST control) | 1.14 fold enrichment (6-mer frequency, TF over GST control) | 1.09 fold enrichment (6-mer frequency, TF over GST control) | 1.08 fold enrichment (6-mer frequency, TF over GST control) | 1.03 fold enrichment (6-mer frequency, TF over GST control)
ACTAGC | 1.19 fold enrichment (6-mer frequency, TF over GST control) | 1.16 fold enrichment (6-mer frequency, TF over GST control) | 1.16 fold enrichment (6-mer frequency, TF over GST control) | 1.15 fold enrichment (6-mer frequency, TF over GST control) | 1.16 fold enrichment (6-mer frequency, TF over GST control) | 1.13 fold enrichment (6-mer frequency, TF over GST control) | 1.15 fold enrichment (6-mer frequency, TF over GST control) | 1.2 fold enrichment (6-mer frequency, TF over GST control)
TTTACT | 1.3 fold enrichment (6-mer frequency, TF over GST control) | 1.42 fold enrichment (6-mer frequency, TF over GST control) | 1.44 fold enrichment (6-mer frequency, TF over GST control) | 1.44 fold enrichment (6-mer frequency, TF over GST control) | 1.57 fold enrichment (6-mer frequency, TF over GST control) | 1.36 fold enrichment (6-mer frequency, TF over GST control) | 1.53 fold enrichment (6-mer frequency, TF over GST control) | 1.44 fold enrichment (6-mer frequency, TF over GST control)
GTCTTT | 1.27 fold enrichment (6-mer frequency, TF over GST control) | 1.27 fold enrichment (6-mer frequency, TF over GST control) | 1.26 fold enrichment (6-mer frequency, TF over GST control) | 1.17 fold enrichment (6-mer frequency, TF over GST control) | 1.28 fold enrichment (6-mer frequency, TF over GST control) | 1.31 fold enrichment (6-mer frequency, TF over GST control) | 1.26 fold enrichment (6-mer frequency, TF over GST control) | 1.24 fold enrichment (6-mer frequency, TF over GST control)
